From publication PMC7819943, “Rice protein-binding microarrays: a tool to detect cis-acting elements near promoter regions in rice”
Over roughly 68,000 sequences, “fluorescence intensity (a.u.)” has its median near 9,100; the highest 2% begin near 16,000. Shown is part of a subset that was picked to be rich in the highest values.

What follows are sequences tested against OsWRKY34 (Oryza sativa, UniProt Q0JBA9 1-250) (assay: protein-binding microarray (RPBM); PBS, 2% BSA, 51.3 ng/ul salmon testes DNA, 50 uM zinc acetate, 200 nM TF, 25 C, 1 h; high values mean tight binding). Settings: protein: recombinant; tags: N-terminal polyhistidine and DsRed monomer fusion (pET32a); label: CyDye5-dUTP incorporated in the synthesized complementary strand; 3' TTTTT single-stranded linker to array surface; dsDNA, one strand shown.
Sequence of OsWRKY34 (Q0JBA9 entry or part of it): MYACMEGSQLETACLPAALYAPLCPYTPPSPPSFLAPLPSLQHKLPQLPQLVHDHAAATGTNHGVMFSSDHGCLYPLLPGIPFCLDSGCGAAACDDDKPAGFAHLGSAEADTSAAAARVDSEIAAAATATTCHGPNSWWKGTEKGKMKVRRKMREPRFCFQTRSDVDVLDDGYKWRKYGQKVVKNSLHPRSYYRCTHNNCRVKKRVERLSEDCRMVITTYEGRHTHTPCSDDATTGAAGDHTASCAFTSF
Outline: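 An Axon 4000B scanner gave the binding signal as per-feature fluorescence intensity in arbitrary units. This followed washing of a custom Agilent array that had been incubated for 1 h at 25 °C with 200 nM protein in PBS, 2% BSA, salmon testes DNA and 50 µM zinc acetate. The proteins were transcription factors fused at the N-terminus to polyhistidine and DsRed, expressed in E. coli BL21-CodonPlus and purified on Ni–NTA.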
For “GCCGTGGTGGTGTGGGGATCGTGTTGTGGCGGCGGATTGGCGGAGTCACCTAGTGCAG”, the binding signal was 8690 fluorescence intensity (a.u.). For “TTGGCTCGAGGCGGGGCTGGTTGGTTGGTTGGTTTGGTGGCGGAGTCACCTAGTGCAG”, the binding signal was 14600 fluorescence intensity (a.u.). In the case of “GTCGGCGTCGGCGTCGGCGTCGGCGGGCGGGAGGCGGGAGCGGAGTCACCTAGTGCAG”, the binding signal is reported as 8650 fluorescence intensity (a.u.). With “GTGGGTGGAGGAAGCGGATAGGGAGAGGGGTGTGGGGCGGCGGAGTCACCTAGTGCAG” the binding signal was 16000 fluorescence intensity (a.u.). In the case of “CGGCGCGCCGTGATTGTGCCTGATTGGGGTGGGGTTGGGGCGGAGTCACCTAGTGCAG”, the binding signal is reported as 25300 fluorescence intensity (a.u.). In the case of “GGTGGCGTGCAGGGTGGAGCGGGAGGGCGGCGGCGGGTGGCGGAGTCACCTAGTGCAG”, the binding signal is reported as 17300 fluorescence intensity (a.u.). “GGGAGGGAGCCAGAGCGGCGGGCGTGGGGTTGGAGGAGGGCGGAGTCACCTAGTGCAG” was tested, and the binding signal was 9900 fluorescence intensity (a.u.). With “CCGAAGATATCAACCAAACAGACCCGAACTTCTTCCCATTCGGAGTCACCTAGTGCAG” the binding signal was 8360 fluorescence intensity (a.u.). With “TGTTTTGGACTTTTTGGTCAACGGCCCATCAAAGCAAGCCCGGAGTCACCTAGTGCAG” the binding signal was 13000 fluorescence intensity (a.u.). “GCCAAACGCGCCAGATCCGCGCCTCCTCCACTCACACGCGCGGAGTCACCTAGTGCAG” was tested, and the binding signal was 8910 fluorescence intensity (a.u.). For “AGCACCACCACCACCCCAGCGCCTCCTACTCCACCGGCTCCGGAGTCACCTAGTGCAG”, the binding signal was 8830 fluorescence intensity (a.u.). In the case of “TCCATGCAGTCTTCTTCTTCTGCAGCCTATGCTGTTAGTCCGGAGTCACCTAGTGCAG”, the binding signal is reported as 11700 fluorescence intensity (a.u.). “TTTCATTGTTTCCGCAGACACGCTTTTCAAACTACTAAACCGGAGTCACCTAGTGCAG” was tested, and the binding signal was 8080 fluorescence intensity (a.u.). “AATTTATAACCGTGACCTGCTGCCATATGCTAACCGTTTACGGAGTCACCTAGTGCAG” was tested, and the binding signal was 8260 fluorescence intensity (a.u.). With “CTTTGTGCTGGACCGACGACGTCGTTCGCTCTTTTATCCTCGGAGTCACCTAGTGCAG” the binding signal was 9040 fluorescence intensity (a.u.). In the case of “TGATCTGATCTGACAATTTGGGCGGGCTGTGTTTTATGAACGGAGTCACCTAGTGCAG”, the binding signal is reported as 12900 fluorescence intensity (a.u.). For “CATATCAGTGGTTAACTGTGCTGTCTCAGTTGATCTCCCGCGGAGTCACCTAGTGCAG”, the binding signal was 8360 fluorescence intensity (a.u.). For “CATGTTAGATGTTTTTTTTCTTGTTACTCTTTTTTATTTTCGGAGTCACCTAGTGCAG”, the binding signal was 13300 fluorescence intensity (a.u.). For “ACCTCTGTTTTCATGGGCTAGTGGCCCAGTACCTCACTGCCGGAGTCACCTAGTGCAG”, the binding signal was 8930 fluorescence intensity (a.u.). In the case of “GCATGGAGGCGTTTCATCAAACACCTTGCGCCTGCGGGAGCGGAGTCACCTAGTGCAG”, the binding signal is reported as 8030 fluorescence intensity (a.u.). For “AACTACAACTATCTTGTTTTTATTTACACGCTTTTCAAACCGGAGTCACCTAGTGCAG”, the binding signal was 8620 fluorescence intensity (a.u.). In the case of “AACCCACCTCTTTCGTTTTCCGCGCGTACGCTTTTCAAACCGGAGTCACCTAGTGCAG”, the binding signal is reported as 8710 fluorescence intensity (a.u.). “AACCCACCTATCTTGTTTTCCACGTGTACGCTTTTCAAACCGGAGTCACCTAGTGCAG” was tested, and the binding signal was 19200 fluorescence intensity (a.u.). With “TCTGTATATATTACTACTTGCGTTTCTCTTTCTTTCTTCCCGGAGTCACCTAGTGCAG” the binding signal was 11000 fluorescence intensity (a.u.). “ATCACATCTTAACATTTCATTCTCTGCTCAAAGATTCGATCGGAGTCACCTAGTGCAG” was tested, and the binding signal was 8620 fluorescence intensity (a.u.). In the case of “AGCTCATCACTTCTTCTTGCATGCATGCACTACCGTCGGCCGGAGTCACCTAGTGCAG”, the binding signal is reported as 10400 fluorescence intensity (a.u.). With “TGCACACATGCACACACGCGCGCGCTGCTGCTGCTGCTGACGGAGTCACCTAGTGCAG” the binding signal was 8160 fluorescence intensity (a.u.). For “GGTGAAGCTCTGCGCTGACACGTTGATGCAGCGGAGCACGCGGAGTCACCTAGTGCAG”, the binding signal was 18900 fluorescence intensity (a.u.). “GCACACCCTCGCTCTGACGACCCTGTCACGTTGAGCTACGCGGAGTCACCTAGTGCAG” was tested, and the binding signal was 8240 fluorescence intensity (a.u.). For “ACAACGCATTTCCATTTCTACTCTGCCCCTGGTAAATTACCGGAGTCACCTAGTGCAG”, the binding signal was 12400 fluorescence intensity (a.u.). With “ACTGCCTTACCTGTTCATCTTCCAAACTGATTTGGTTTGTCGGAGTCACCTAGTGCAG” the binding signal was 9370 fluorescence intensity (a.u.). With “ACGGCACCTCATAGATTATTCCGTCCGTTCCAACAACCTCCGGAGTCACCTAGTGCAG” the binding signal was 8320 fluorescence intensity (a.u.). With “ACAATTAACACACGTAAACACTATCTGCTATTGTAAAAAACGGAGTCACCTAGTGCAG” the binding signal was 8460 fluorescence intensity (a.u.). For “AAACAATTATCTAAAAACCTCACTATTAATAGAGAGATTCCGGAGTCACCTAGTGCAG”, the binding signal was 38700 fluorescence intensity (a.u.). In the case of “ACTTTTTATACGCAACTTTCATTGCATATATTTTACTTTTCGGAGTCACCTAGTGCAG”, the binding signal is reported as 9540 fluorescence intensity (a.u.). For “AAGAATTTTGCTTTGGTTCAACCTTTTTTCTCTTCTTTCTCGGAGTCACCTAGTGCAG”, the binding signal was 11300 fluorescence intensity (a.u.). For “ACCTTCTTACCCACTCCACCCACTGACAACGTTGGCCACCCGGAGTCACCTAGTGCAG”, the binding signal was 9360 fluorescence intensity (a.u.). In the case of “CAACGTTGACCCGGGTTGACCCACGGTTCTTCAACAAATGCGGAGTCACCTAGTGCAG”, the binding signal is reported as 20700 fluorescence intensity (a.u.). “CTGTAGTGTTGCTTGGTTTCTCTTTTTTGCCTCTTCACGGCGGAGTCACCTAGTGCAG” was tested, and the binding signal was 13200 fluorescence intensity (a.u.). “TATATAACACAAAATAAGATCAACGTTGACCCGGGTTGACCGGAGTCACCTAGTGCAG” was tested, and the binding signal was 10200 fluorescence intensity (a.u.). “TGGTTTGGTTTGCTTCTTCTCTGCTTCAACGGTTGGTCGACGGAGTCACCTAGTGCAG” was tested, and the binding signal was 16900 fluorescence intensity (a.u.). For “GGGTTGGTTTGGTTTGGTTGCTTCTTCTCTGCTTCAACGGCGGAGTCACCTAGTGCAG”, the binding signal was 40000 fluorescence intensity (a.u.). For “TGTGTTGCTCTCTCTTCACTTGGTTGGCGGCGGCGCTGCGCGGAGTCACCTAGTGCAG”, the binding signal was 8060 fluorescence intensity (a.u.). “ATCTCAATGAGTTGGTCGTTTGCTGCTTCTCTATAGTGAACGGAGTCACCTAGTGCAG” was tested, and the binding signal was 9140 fluorescence intensity (a.u.).
